# Laboratory results from the supplement of paper PMC8285479.
# Values joined by “and” are separate entries in the source; they are usually repeats but may differ in a detail not shown here. Identical values can stand only once. Counter-ions that a name gives are not always drawn. ± gives the standard deviation of the averaged measurements. Over roughly 1,900 compounds, “normalised cell viability (NPI; 0 = phenylarsine oxide control, 1 = DMSO control)” has its median near 1; the lowest 2% begin near 0.039. The sample as a whole holds a higher share of the lowest values than the screen did.
# System: NCI-H1944
# Experiment: normalised cell viability (NPI; 0 = phenylarsine oxide control, 1 = DMSO control) (fraction of DMSO control); NCI-H1944 is a non-small cell lung cancer line; higher = more viable cells (less compound toxicity)
# Settings: 6 days
# [1] = glucocorticoid arm: hydrocortisone 2.75 uM co-treatment, compound 1 µM
# [2] = glucocorticoid arm: hydrocortisone 2.75 uM co-treatment, compound 5 µM
# [3] = glucocorticoid arm: hydrocortisone 2.75 uM pre-treated 2 days and continued, compound 1 µM
# [4] = glucocorticoid arm: hydrocortisone 2.75 uM pre-treated 2 days and continued, compound 5 µM
# [5] = glucocorticoid arm: vehicle, compound 1 µM
# [6] = glucocorticoid arm: vehicle, compound 5 µM
# 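Also: CTB read-out in 384-well plates, triplicate wells, NPI normalised per plate against 1 µM phenylarsine oxide (0) and 0.1% DMSO (1) controls.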
SMILES,normalised cell viability [1],normalised cell viability [2],normalised cell viability [3],normalised cell viability [4],normalised cell viability [5],normalised cell viability [6]
CS(=O)(=O)CCNCc1ccc(-c2ccc3ncnc(Nc4ccc(OCc5cccc(F)c5)c(Cl)c4)c3c2)o1 [Lapatinib ditosylate; Lapatinib; Lapatinib Ditosylate],0.9643 ± 0.0055,0.00258 ± 0.00055,0.968 ± 0.014,0.0327 ± 0.0022,0.947 ± 0.0092,0.00168 ± 0.00026
CS(=O)(=O)CCNCc1ccc(-c2ccc3ncnc(Nc4ccc(OCc5cccc(F)c5)c(Cl)c4)c3c2)o1 [Lapatinib Ditosylate (Tykerb)],0.945 ± 0.0092,0.916 ± 0.017,0.981 ± 0.021,0.938 ± 0.028,0.911 ± 0.02,0.868 ± 0.022
C=CC(=O)Nc1ccc2ncnc(Nc3ccc(OCc4cccc(F)c4)c(Cl)c3)c2c1,0.905 ± 0.016,0.854 ± 0.043,0.92 ± 0.014,0.93 ± 0.023,0.815 ± 0.021,0.623 ± 0.016
CCCCC#Cc1nc(N)c2ncn([C@@H]3O[C@H](C(=O)NCC)[C@@H](O)[C@H]3O)c2n1,1.01 ± 0.015,0.979 ± 0.011,1.007 ± 0.0058,1.01 ± 0.014,1.01,1.003 ± 0.0058
O=c1[nH]cc(F)c(=O)[nH]1 [5-Fluorouracil; Fluorouracil],1.043 ± 0.0058,0.706 ± 0.037,1.01 ± 0.015,0.838 ± 0.011,0.971 ± 0.0044,0.522 ± 0.032
O=c1[nH]cc(F)c(=O)[nH]1 [5-Fluorouracil],0.98 ± 0.002,0.766 ± 0.0085,0.981 ± 0.012,0.984 ± 0.015,0.9837 ± 0.0084,0.729 ± 0.03
CN(C(Cc1ccc(OS(=O)(=O)c2cccc3cnccc23)cc1)C(=O)N1CCN(c2ccccc2)CC1)S(=O)(=O)c1cccc2cnccc12 (stereo unspecified),1.02 ± 0.011,0.993 ± 0.015,1.007 ± 0.0058,0.974 ± 0.029,1.01,1.01
CN1CC[C@@H](c2c(O)cc(O)c3c(=O)cc(-c4ccccc4Cl)oc23)[C@@H]1CO,0.183 ± 0.011,0.031 ± 0.004,0.601 ± 0.026,0.0698 ± 0.0051,0.0431 ± 0.0039,0.00913 ± 0.002
CN1CC[C@H](c2c(O)cc(O)c3c(=O)cc(-c4ccccc4Cl)oc23)[C@H](O)C1 [Flavopiridol (Alvocidib)],0.0613 ± 0.0073,0.0242 ± 0.0072,0.109 ± 0.015,0.0932 ± 0.025,0.0171 ± 0.0043,0.00703 ± 0.0012
CN1CC[C@H](c2c(O)cc(O)c3c(=O)cc(-c4ccccc4Cl)oc23)[C@H](O)C1 [Flavopiridol hydrochloride],0.0447 ± 0.0058,0.0238 ± 0.0012,0.066 ± 0.0098,0.0883 ± 0.016,0.0103 ± 0.0015,0.00802 ± 0.0019
COc1ccc(CCN(C)CCCC(C#N)(c2cc(OC)c(OC)c(OC)c2)C(C)C)cc1OC (racemic) [(±)-Methoxyverapamil hydrochloride],1.007 ± 0.0058,0.998 ± 0.039,1.01 ± 0.01,1.01 ± 0.019,0.9847 ± 0.0042,0.999 ± 0.018
Cc1cnc(NC(=O)Nc2cc(Br)c(C)cc2OC[C@@H]2CNCCO2)cn1,1.03 ± 0.015,0.827 ± 0.041,1.04 ± 0.015,1.04 ± 0.011,0.776 ± 0.01,0.334 ± 0.027
CCCCCCCCCCCCCCCc1cccc(OCC)c1C(=O)Nc1ccc(Cl)c(C(F)(F)F)c1,1.01 ± 0.014,1.01 ± 0.011,1.01 ± 0.02,1.02 ± 0.016,0.9997 ± 0.0097,1 ± 0.0054
N#C[C@@H]1CCCN1C(=O)CNC12CC3CC(CC(O)(C3)C1)C2 [Vildagliptin (LAF-237)],0.994 ± 0.0087,1 ± 0.011,0.9973 ± 0.0046,1.004 ± 0.01,0.998 ± 0.012,1.01
CN1CCN(S(=O)(=O)c2ccc(-c3cnc(N)c(C(=O)Nc4cccnc4)n3)cc2)CC1,1.113 ± 0.011,1.2 ± 0.015,1.1 ± 0.011,1.1 ± 0.021,0.743 ± 0.0076,0.959 ± 0.021
COc1ccc(-c2nc(N3CCOCC3)c3sc(CN(C)c4ncc(C(=O)NO)cn4)cc3n2)cn1,0.00442 ± 0.0038,0.00164 ± 0.00085,0.0384 ± 0.044,0.00149 ± 0.001,0.00371 ± 0.0034,0.000104 ± 0.00053
CS(=O)(=O)N1CCN(Cc2cc3nc(-c4cccc5[nH]ncc45)nc(N4CCOCC4)c3s2)CC1,1.02 ± 0.022,1.05 ± 0.015,1.02 ± 0.011,1.05 ± 0.015,0.998 ± 0.012,1.005 ± 0.0087
Cc1c(CN2CCN(C(=O)[C@H](C)O)CC2)sc2c(N3CCOCC3)nc(-c3cnc(N)nc3)nc12,0.631 ± 0.017,0.433 ± 0.034,0.59 ± 0.02,0.399 ± 0.076,0.757 ± 0.035,0.552 ± 0.033
C[C@H]1c2cccc(O)c2C(O)=C2C(=O)[C@]3(O)C(O)=C(C(N)=O)C(=O)[C@@H](N(C)C)[C@@H]3[C@@H](O)[C@@H]21 [Doxycycline HCl],0.994 ± 0.007,0.986 ± 0.026,0.9957 ± 0.0031,0.99 ± 0.006,0.9947 ± 0.0025,1 ± 0.015
NCC(O)C1CCCCCCC1 (stereo unspecified) [2-Cyclooctyl-2-hydroxyethylamine hydrochloride],0.987 ± 0.012,0.971 ± 0.016,0.998 ± 0.013,0.972 ± 0.02,0.9697 ± 0.0015,0.9663 ± 0.0085
CCC(=O)NCC[C@@H]1CCc2ccc3c(c21)CCO3 [Ramelteon],1 ± 0.018,1.01 ± 0.011,1.006 ± 0.0069,1.01 ± 0.019,0.9943 ± 0.009,0.9933 ± 0.0061
Nc1nc(Cl)nc2c1ncn2[C@@H]1O[C@H](CO)[C@@H](O)[C@@H]1F [Clofarabine],0.124 ± 0.015,0.146 ± 0.0052,0.341 ± 0.017,0.302 ± 0.017,0.0363 ± 0.0032,0.0483 ± 0.0032
Nc1ncnc2c1ncn2[C@@H]1O[C@H](CO)[C@@H](O)[C@H]1O [Adenosine],0.9973 ± 0.0046,1.01 ± 0.01,0.995 ± 0.015,0.987 ± 0.019,1 ± 0.015,1.003 ± 0.0058
Nc1nc(Cl)nc2c1ncn2[C@@H]1O[C@H](COP(=O)(O)OP(=O)(O)OP(=O)(O)O)[C@H](O)C1O (stereo partly specified) [2-Chloroadenosine triphosphate tetrasodium],0.992 ± 0.0076,0.818 ± 0.041,0.988 ± 0.018,0.917 ± 0.019,0.987 ± 0.0044,0.981 ± 0.0056
Nc1ncn([C@H]2C[C@H](O)[C@@H](CO)O2)c(=O)n1 [5-Aza-2'-deoxycytidine; Decitabine],1.073 ± 0.0058,1.15 ± 0.026,1.07 ± 0.01,1.1 ± 0.02,0.204 ± 0.009,0.22 ± 0.021
Nc1ncn([C@H]2C[C@H](O)[C@@H](CO)O2)c(=O)n1 [5-Aza-2'-deoxycytidine],1.087 ± 0.0058,1.12 ± 0.05,1.07 ± 0.01,1.09 ± 0.015,0.581 ± 0.051,0.296 ± 0.027
Nc1ncn([C@H]2C[C@H](O)[C@@H](CO)O2)c(=O)n1 [Decitabine],1.1 and 1.06,–,1.08 and 1.05,–,–,–
Nc1nc(Cl)nc2c1ncn2[C@H]1C[C@H](O)[C@@H](CO)O1 [Cladribine],0.0575 ± 0.013,0.0436 ± 0.0033,0.169 ± 0.0085,0.1867 ± 0.0011,0.0131 ± 0.0023,0.0121 ± 0.0031
Nc1nc(Cl)nc2c1ncn2[C@@H]1O[C@H](CO)[C@@H](O)[C@H]1O [2-Chloroadenosine],0.998 ± 0.013,0.982 ± 0.011,0.998 ± 0.011,0.974 ± 0.052,0.9847 ± 0.0078,0.9883 ± 0.0078
CN(C)CCOc1ccc(-c2nc(-c3ccncc3)c(-c3ccc4c(c3)CC/C4=N\O)[nH]2)cc1,1.103 ± 0.0058,1.16 ± 0.032,1.07 ± 0.011,1.11 ± 0.021,1.013 ± 0.0058,1 ± 0.05
